PubChem BioAssay AID1159580 (chemical genetic matrix, 2015)
Values joined by “and” are separate entries in the source; they are usually repeats but may differ in a detail not shown here. Equal values may be shown once. Screen size: about 5,500 compounds; about 2,000 (36%) were called active. Not shown: some 18% with an inconclusive outcome. Cut-off read from the data, not from the text of the source: active = normalized growth mostly below about 0.91 (no sharp cut-off); inconclusive = no clear call, values can overlap the other calls; inactive = mostly above about 0.92. This is one part of the list.

Assay: chemical genetic growth profiling, strain panel (AID 1159580);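 note: tested at 20 µM; growth read once vehicle control cultures reached saturation at 30 °C; 1 = growth at the plate median or of vehicle wells; lower values mean less growth of the strain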
Details: S. cerevisiae deletion strains, growth OD

Measured: normalized growth

CC(=O)O[C@H]1C[C@@H](O)C(C)(C)C2C[C@@H](OC(C)=O)[C@]3(C)C(CC[C@@]4(C)[C@H](c5ccoc5)OC(=O)C5OC543)[C@]21C (stereo partly specified)
inactive: locus YAL013W, strain DEP1, hits give low values 0.994 | locus YAL021C, strain ccr4, hits give low values 1.02 | locus YAL026C, strain drs2, hits give low values 1.01 | locus YAL030W, strain snc1, hits give low values 1 | locus YBL061C, strain skt5, hits give low values 1 | locus YBR009C, strain hhf1, hits give low values 0.997 | locus YBR021W, strain FUR4, hits give low values 1.03 | locus YBR023C, strain chs3, hits give low values 1.01 | locus YBR171W, strain sec66, hits give low values 1.01 | locus YBR229C, strain ROT2, hits give low values 0.948 | locus YBR231C, strain swc5, hits give low values 0.998 | locus YBR279W, strain paf1, hits give low values 0.999 | locus YCL011C, strain gbp2, hits give low values 0.999 | locus YCL016C, strain dcc1, hits give low values 0.997 | locus YCL029C, strain bik1, hits give low values 0.984 | locus YCL061C, strain MRC1, hits give low values 1.01 | locus YCL069W, strain vba3, hits give low values 1 | locus YCR088W, strain abp1, hits give low values 1.01 | locus YDL005C, strain med2, hits give low values 1 | locus YDL035C, strain GPR1, hits give low values 0.984 | locus YDL040C, strain nat1, hits give low values 1 | locus YDL074C, strain BRE1, hits give low values 0.952 | locus YDL101C, strain DUN1, hits give low values 0.986 | locus YDL185W, strain tfp1, hits give low values 0.97 | locus YDL192W, strain arf1, hits give low values 0.97 | locus YDR001C, strain nth1, hits give low values 1.01 | locus YDR069C, strain doa4, hits give low values 1.01 | locus YDR101C, strain arx1, hits give low values 0.973 | locus YDR137W, strain rgp1, hits give low values 1 | locus YDR159W, strain sac3, hits give low values 1.01 | locus YDR162C, strain NBP2, hits give low values 0.977 | locus YDR195W, strain ref2 0.985 | locus YDR297W, strain sur2, hits give low values 1.01 | locus YDR318W, strain mcm21, hits give low values 0.984 | locus YDR334W, strain swr1, hits give low values 1.01 | locus YDR335W, strain msn5, hits give low values 0.996 | locus YDR388W, hits give low values 1 | locus YDR392W, strain spt3, hits give low values 1.02 | locus YDR502C, strain sam2, hits give low values 1.01 | locus YEL003W, strain gim4, hits give low values 1 | locus YEL037C, strain rad23, hits give low values 0.997 | locus YEL061C, strain CIN8 (second series), hits give low values 1.01 | locus YER015W, strain faa2, hits give low values 1.01 | locus YER016W, strain bim1, hits give low values 1 | locus YER110C, hits give low values 0.97 | locus YER111C, strain swi4, hits give low values 1.02 | locus YER155C, strain BEM2 (second series), hits give low values 1.02 | locus YER155C, strain BEM2, hits give low values 1.02 | locus YER167W, strain BCK2, hits give low values 0.988 | locus YFR010W, strain ubp6, hits give low values 1.01 | locus YGL078C, strain dbp3, hits give low values 0.983 | locus YGL086W, strain mad1, hits give low values 0.997 | locus YGL167C, strain pmr1, hits give low values 0.999 | locus YGL173C, strain kem1, hits give low values 1.01 | locus YGL227W, strain vid30, hits give low values 1 | locus YGL240W, strain doc1, hits give low values 1 | locus YGL248W, strain PDE1, hits give low values 0.975 | locus YGL253W, strain hxk2, hits give low values 1.02 | locus YGR078C, strain PAC10, hits give low values 1 | locus YGR135W, strain pre9, hits give low values 1.03 | locus YGR229C, strain SMI1, hits give low values 0.976 | locus YGR252W, strain gcn5, hits give low values 0.966 | locus YHR013C, strain ard1, hits give low values 1.01 | locus YHR027C, strain rpn1, hits give low values 1.01 | locus YHR030C, strain SLT2, hits give low values 0.987 and 0.952 | locus YHR079C, strain IRE1 (second series), hits give low values 0.99 | locus YHR079C, strain IRE1, hits give low values 0.974 | locus YHR094C, strain hxt1, hits give low values 0.979 | locus YHR129C, strain ARP1, hits give low values 0.993 | locus YHR142W, strain chs7, hits give low values 0.999 | locus YHR200W, strain rpn10, hits give low values 0.99 | locus YIL066C, strain RNR3, hits give low values 0.957 | locus YIL073C, strain SPO22, hits give low values 1.04 | locus YIL125W, strain kgd1, hits give low values 0.983 | locus YIR030C, strain dcg1, hits give low values 0.992 | locus YJL092W, strain hpr5, hits give low values 1.01 | locus YJL095W, strain BCK1 (second series), hits give low values 1.01 | locus YJL095W, strain BCK1, hits give low values 1.03 and 1 | locus YJL115W, strain asf1, hits give low values 1 | locus YJL129C, strain trk1, hits give low values 1.01 | locus YJL134W, strain LCB3, hits give low values 0.978 | locus YJL154C, strain vps35, hits give low values 1 | locus YJL164C, strain tpk1, hits give low values 1.01 | locus YJL166W, strain qcr8, hits give low values 0.999 | locus YJL168C, strain set2, hits give low values 0.997 | locus YJL187C, strain SWE1 (second series), hits give low values 0.999
